RORgamma inh – blocks mouse ROR gamma transcriptional activity | P51450 | Drosophila S2 Gal4-RORgamma UAS-luciferase reporter, 20 h | Potency, µM (series often up to 53.6 µM), most hits filed as inhibitors | 5.4% of 310,000 active | AID 2551; note: nearly all actives have a fitted effect of over 60% in size
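Schneider cells (Drosophila), stable Gal4 DBD–ROR gamma + UAS-luc; 1 hr cmpd preincubation; Cu2+ induction 700 uM final; 20 hr ambient; luminescence.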
Gal4-VP16 FLuc – Gal4-VP16 reporter inhibition counter-screen. Drosophila S2 Gal4-VP16 UAS-luciferase, luminescence, 20 h. Potency, µM (series often up to 53.6 µM), actives largely listed as inhibitors. 3.5% of 310,000 active. AID 2546;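 note: Gal4-VP16 expression switched on by copper sulfate through the metallothionein promoter; nearly all actives have a fitted effect of over 50% in size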
PLK1 PBD inh – inhibitors of human PLK1 polo-box domain binding. P53350. Plk1 PBD binding of FITC phosphopeptide, fluorescence polarization. Potency, µM, actives largely listed as inhibitors. 2.8% of 360,000 active. AID 720504; note: series mostly up to about 57 µM; nearly all actives have a fitted effect of over 65% in size
Target sequence (P53350 whole entry, looked up, the tested form may be a part): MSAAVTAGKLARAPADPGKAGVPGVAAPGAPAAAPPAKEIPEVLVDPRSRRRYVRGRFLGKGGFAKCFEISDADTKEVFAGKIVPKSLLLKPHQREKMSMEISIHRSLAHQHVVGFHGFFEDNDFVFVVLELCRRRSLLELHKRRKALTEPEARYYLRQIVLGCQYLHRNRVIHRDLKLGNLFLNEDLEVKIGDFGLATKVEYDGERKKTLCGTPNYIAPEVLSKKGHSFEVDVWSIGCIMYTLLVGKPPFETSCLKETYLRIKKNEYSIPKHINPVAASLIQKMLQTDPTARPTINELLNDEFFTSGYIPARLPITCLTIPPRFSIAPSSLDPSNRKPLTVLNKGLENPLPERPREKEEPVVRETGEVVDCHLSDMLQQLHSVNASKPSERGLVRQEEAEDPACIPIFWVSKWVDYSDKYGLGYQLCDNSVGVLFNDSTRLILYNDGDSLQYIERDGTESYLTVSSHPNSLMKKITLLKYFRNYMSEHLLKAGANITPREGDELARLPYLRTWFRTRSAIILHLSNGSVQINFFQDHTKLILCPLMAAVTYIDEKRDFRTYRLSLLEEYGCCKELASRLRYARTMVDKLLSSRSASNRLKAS
ALDH1A1 block – inhibitors of human aldehyde dehydrogenase 1A1; 7.3% of 220,000 active; Purified ALDH1A1, NADH fluorescence, propionaldehyde substrate; P00352; Potency, µM (highest dose often 75.3 µM), most hits filed as inhibitors; active = well fitted inhibition curve with a large enough effect, not every such curve was filed as active; inconclusive = small, poorly fitted or top-dose-only effect, or another doubt; inactive = no such curve, though single readings can be large or run the other way
Sfp inh – blocks B. subtilis Sfp PPTase activity; 3.5% of 310,000 active; Q9F4F7; Biochemical Sfp PPTase activity, qHTS; Potency, µM, most hits filed as inhibitors; AID 1490;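 note: the enzyme is Sfp with the accession as filed and its product quenches rhodamine fluorescence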
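After 15 min at room temperature with compound, 15 nM Sfp received 5 uM rhodamine-CoA plus 12.5 uM BHQ-2-ybbR (50 mM Hepes pH 7.6, 10 mM MgCl2). Rate came from the fluorescence difference over 30 min, ex 525/em 598 nm.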
Each line names hits and unclear results; the compound was inactive in the other large screens. This is a sample that favours compounds with a hit; in the whole collection about 12% have one here. Unless noted, calls come from the whole dose curve; as a rule, active = well fitted curve in the direction sought with a large enough effect; inconclusive = small, poorly fitted or top-dose-only effect, or another doubt; inactive = no such curve, though single readings can be large; an effect the other way counts as inactive or inconclusive.

Cc1noc(C)c1-c1ccc2ncnc(N(C)C)c2c1	RORgamma inh inconclusive (no result: PLK1 PBD inh)
O=C(/C=C/c1ccccc1[N+](=O)[O-])N1CCCCC1	PLK1 PBD inh inconclusive, ALDH1A1 block inconclusive
Cc1ccc(-c2nc(C(Cl)Cl)c3ccccc3n2)cc1	RORgamma inh inconclusive, Gal4-VP16 FLuc 8.91µM (no result: ALDH1A1 block)
C/C(CCN1CCCc2nc(C)c(C)cc21)=N\O[C@@H](C)c1cc(-c2c(C)cc(C)cc2C)no1	none (no result: PLK1 PBD inh)
CCCN1C(=O)/C(=N\OCC(=O)NCC(F)(F)F)c2ccccc21	ALDH1A1 block 1.3µM
CCNc1ncc2nc(-c3ccc(Cl)cc3)c(=O)n(Cc3ccc(F)cc3)c2n1	ALDH1A1 block inconclusive (no result: PLK1 PBD inh)
Cc1c(N(C)C(=O)c2ccco2)c(=O)n(-c2ccccc2)n1C	PLK1 PBD inh 26.7µM
CC(NC(=O)c1ccccc1)C(=O)NNC(=O)c1ccccc1Cl (centres undefined)	none (no result: RORgamma inh, Gal4-VP16 FLuc, ALDH1A1 block, Sfp inh)
O=C(CN1CCCCCCC1)Nc1cccc(Cl)c1Cl	none
O=C(Nc1ccccc1)c1c2c(nc3ccccc13)CCCC2	none
CCC(CC)c1nnc(NC(=O)c2cccc(S(=O)(=O)N3CCc4ccccc43)c2)s1	RORgamma inh 16µM, Gal4-VP16 FLuc inconclusive, ALDH1A1 block inconclusive
CCC(C)(C)n1nnnc1C(c1cc2ccc(OC)cc2[nH]c1=O)N1CCc2ccccc21 (centres undefined)	ALDH1A1 block inconclusive, Sfp inh 10µM
Cc1nc2ccccn2c1C(=O)OCC#N	ALDH1A1 block 16µM
COc1ccccc1CNC(=O)C[C@H]1CC[C@@H]2[C@H](COC[C@H](O)CN2Cc2ccc3c(c2)OCO3)O1	none (no result: RORgamma inh, Gal4-VP16 FLuc, ALDH1A1 block, Sfp inh)
O=C(NCC1OCCc2ccccc21)c1ccco1 (centres undefined)	ALDH1A1 block 7.9µM
COC(=O)Nc1ccc(SCC(=O)c2cccc([N+](=O)[O-])c2)cc1	PLK1 PBD inh 13µM (no result: ALDH1A1 block)
Cc1ccc(S(=O)(=O)NC(=O)C2(C)CCN2C(=O)Cc2ccc(Cl)cc2Cl)nc1 (centres undefined)	none (no result: RORgamma inh, Gal4-VP16 FLuc, ALDH1A1 block, Sfp inh)
COc1ccc(S(=O)(=O)N(CCc2ccccc2)CC(N)=O)cc1	ALDH1A1 block 7.9µM
COc1cccc(Cn2c(=O)c(-c3cccs3)nc3cnc(N4CCN(C)CC4)nc32)c1	none (no result: PLK1 PBD inh)
COc1cc(C)nc(Nc2nc(C)c(C(C)=O)s2)n1	PLK1 PBD inh 3µM, ALDH1A1 block 1.6µM
COc1ccc(Cl)cc1-c1cc(C(=O)Nc2ccc(C)c(NS(C)(=O)=O)c2)[nH]n1	none (no result: RORgamma inh, Gal4-VP16 FLuc, ALDH1A1 block, Sfp inh)
CSc1ccc(S(=O)(=O)NCc2ccc(Cl)cc2Cl)cc1	ALDH1A1 block 25µM
COc1ccccc1N(CC(=O)N1CCN(Cc2ccccc2)CC1)S(=O)(=O)c1ccccc1	none (no result: RORgamma inh, Gal4-VP16 FLuc, ALDH1A1 block, Sfp inh)
CCc1ccc(N2CC(C(=O)Nc3ccc4c(c3)OCCO4)CC2=O)cc1 (centres undefined)	none (no result: ALDH1A1 block)
Cn1nnnc1SC1CC(=O)N(c2ccccc2)C1=O (centres undefined)	RORgamma inh 7.9µM, Gal4-VP16 FLuc inconclusive, PLK1 PBD inh inconclusive, ALDH1A1 block 1.6µM
Cc1ccc(C(=O)Nc2ncc(C)s2)o1	RORgamma inh inconclusive
Nc1nc(SCC(=O)Nc2cccc([N+](=O)[O-])c2)n[nH]1	none (no result: RORgamma inh, Gal4-VP16 FLuc, ALDH1A1 block, Sfp inh)
O=C(N/N=C/c1c[nH]c2ccccc12)c1cccc(Cl)c1	RORgamma inh inconclusive, Gal4-VP16 FLuc inconclusive (no result: ALDH1A1 block)
COc1ccccc1COc1ccc2c(C)c(CCC(=O)O)c(=O)oc2c1C	RORgamma inh 7.9µM, Gal4-VP16 FLuc inconclusive (no result: ALDH1A1 block)
C=NCc1cc2c(OC[C@@H](O)CNC(C)(C)C)cccc2[nH]1	none (no result: RORgamma inh, Gal4-VP16 FLuc, PLK1 PBD inh)
COc1cccc(NC(=S)Nc2ccc(O)cc2)c1	PLK1 PBD inh 21µM, Sfp inh 20µM (no result: ALDH1A1 block)
Cc1cccc(CN2[C@H](COC(=O)Nc3ccccc3)C=CS2(=O)=O)c1	none (no result: RORgamma inh, Gal4-VP16 FLuc, ALDH1A1 block, Sfp inh)
COc1ccc(NC(=O)CCc2nc(-c3ccc(C)cc3)no2)cc1Cl	none
O=C1C(Cl)=C(Nc2cccc(O)c2)C(=O)N1Cc1ccccc1	RORgamma inh inconclusive, PLK1 PBD inh 27µM, ALDH1A1 block inconclusive
CCCNC(=O)c1cc(OC)c(OC)cc1[N+](=O)[O-]	none
